Here are results for 40 compounds from PubChem BioAssay AID492960 (National Center for Advancing Translational Sciences (NCATS), 2010).

SMILES strings stand for the structures. Records with an inconclusive call do not appear. Unmarked numbers belong to inactive results. Active and inactive are the calls of the source. The call rests on the fitted dose curve; in most records, active means well fitted curve in the direction sought with a large enough effect; inconclusive means small, poorly fitted or top-dose-only effect, or effect the other way, or another doubt; inactive means no such curve, though single readings can be large or run the other way.

A short description of this assay: Secondary Assay for lipid storage modulators: HepG2 cell LDSA assay for probe SAR. Particulars: HepG2 lipid droplet BODIPY, laser-scanning cytometry, 18-24 h; series mostly up to 46.1 µM; activity, negative = less lipid: at the top concentration. From the text: NIH Molecular Libraries Probe Production Centers Network [MLPCN] NIH Chemical Genomics Center [NCGC] MLPCN Grant: 1 R03 MH085686-01 Assay Submitter (PI): Beller, Mathias; Max-Planck-Institut fur Biophysikalische Chemie NCGC Assay Overview: Storing lipids as a reservoir for energy or the anabolism of elementary metabolites is a common feature of probably all cells and is conserved from bacteria to humans. The universal cellular lipid storage organelle is the so-called lipid storage droplet (LD). Although ubiquitous, LDs share a simple structure composed of a hydrophobic core that harbors the storage lipids, which is shielded by a droplet-specific phospholipid monolayer to which proteins are attached. The current model of LD biogenesis involves an incorporation of the lipid core into the membrane leaflets of the endoplasmic reticulum (ER) followed by a subsequent budding-like maturation of a LD, which ultimately pinches off. Once released, LD volume can increase by localized lipogenesis or fusion of existing droplet. Storage lipids are re-mobilized enzymatically by lipase activity. Lipase regulation in the adipocyte is heavily studied and involves multiple components including catecholamine signaling, the LD-associated proteins Perilipin and comparative gene identification (CGI-58) and at least two lipases named hormone sensitive lipase (HSL) and adipocyte triglyceride lipase (ATGL). LD regulation outside of the adipocyte is poorly understood and only few components are known. However, there is an urgent need to learn more about ectopic fat depots as mislocalized storage of lipids, for example in the liver or muscle, is an eminent health problem associated with insulin resistance or the metabolic syndrome.
NCGC Assay Protocol Summary: The assay was performed with HepG2 cells, using an oleic acid feeding protocol similar to the S3 assay. We dispensed 4 uL of cells to give 700 cells/well into Greiner bio-one 1,536-well plates (black walled, clear bottom). Triacsin C (Sigma-Aldrich T-4540), an inhibitor of long-chain fatty acyl CoA synthetase that blocks synthesis of triglycerides, was used as a positive control for lipid under-storage using a final concentration of 20 uM. The orexin antagonist, SB408124 - previously identified to stimulate lipid over-storage, was used as a positive control for lipid over-storage using a final concentration of 20 uM. A total of 23 nL of compound solution of different concentrations were transferred to the assay plates using a Kalypsys pin tool equipped with a 1,536-pin array containing 10-nL slotted pins (FP1S10, 0.457-mm diameter, 50.8 mm long; V&P Scientific). One microliter of oleic acid was added (400 uM final concentration), and the plate was lidded with stainless steel rubber gasket lined lids containing pinholes. After 18-24 h incubation at […] and 95% humidity, 4 uL of the dyes BODIPY 493/503 (Molecular Probes) and the Cell Tracker Red CMTPX dye (Molecular Probes) were added to the wells to stain lipid droplets and enumerate cell number, respectively. Fluorescence was detected by excitation of the fluorophores with a 488-nm laser on an Acumen Explorer (TTP Lab Tech). The total intensity in channel 2 (500-530 nm) reflected lipid droplet accumulation. Cells were detected using channel 3 (575-640 nm) with 5-um width and 100-um depth filters. The ratio of the number of objects in PMT channel 2 over the number of objects in PMT channel 3 was also calculated. Percent activity was computed relative to an internal control (100% inhibited lipid droplet deposition due to the presence of 20 uM Triacsin C), which was added to 32 wells/plate.
With `O=C(NC1CCCc2c1cnn2-c1ccc(F)cc1F)C1CCCCC1` (stereo not given), the “activity, negative = less lipid” value was 8.73%.

Take `CCn1c(C(=O)NCCc2ccc(OC)c(OC)c2)cc2sc(Cl)cc21`: the “activity, negative = less lipid” value is 31.2%. On to `Cc1ccc(-c2cnc(SCC(=O)Nc3nc(C)cs3)n2Cc2ccco2)cc1`, for which the “activity, negative = less lipid” value was -16.9%. `O=C(NC1CCCc2c1cnn2-c1ccc(F)cc1F)c1ccc2cc[nH]c2c1` (stereo not given): the “activity, negative = less lipid” value is 10.4%.

For the compound `COc1ccc(CCNC(=O)c2cc3sccc3n2Cc2ccc(Cl)cc2)cc1OC`, the “activity, negative = less lipid” value is -24.7%. In the case of `CCn1c(C(=O)NCCc2ccc(OC)cc2)cc2sccc21`, the “activity, negative = less lipid” value was -36.7%. On to `O=C(NC1CCCc2c1cnn2-c1ccccc1F)c1cccc2nccnc12` (stereo not given), for which the “activity, negative = less lipid” value was 0%. As for `CCOc1ccc(CCNC(=O)c2cc3ccccc3o2)cc1OCC`, the “activity, negative = less lipid” value was 29.9%.

Turning to `CCOc1ccc(CCNC(=O)c2csc(Br)n2)cc1OCC`, the “activity, negative = less lipid” value is -2.6% [at 38.8 µM]. Turning to `COc1ccc(-c2cnc(SCC(=O)Nc3nc(C)cs3)n2-c2ccccc2)cc1`, the “activity, negative = less lipid” value is 6.49%.

As for `CCOc1ccc(CCNC(=O)c2cc3sccc3n2Cc2ccc(Cl)c(F)c2)cc1OCC`, the “activity, negative = less lipid” value was -7.79%. On to `COc1nc(-c2ccc3c(c2)OCO3)n(-c2ccc(NC(=O)CSc3ccccc3)cc2)n1`, for which the “activity, negative = less lipid” value was 5.19%. For `CCOc1ccc(CCNC(=O)c2cc3sccc3n2Cc2ccccc2)cc1OCC`, the Potency is 14.1 µM (active). `O=C(NC1CCCc2c1cnn2-c1ccc(F)cc1F)c1cccc(=O)[nH]1` (stereo not given): the “activity, negative = less lipid” value is -20.9%. `CCn1c(C(=O)NCCc2ccc(OC)c(OC)c2)cc2sccc21`: the “activity, negative = less lipid” value was -7.94%. For `O=C(Cc1ccccc1)NC1CCCc2c1cnn2-c1ccc(F)cc1F` (stereo not given), the “activity, negative = less lipid” value is 5.04%. `COc1ccc(-c2cnc(SCC(=O)Nc3nccs3)n2Cc2ccccc2)cc1`: the “activity, negative = less lipid” value is 7.79%.

For `COc1ccc(-c2cnc(SCC(=O)Nc3nc(C)cs3)n2Cc2ccco2)cc1`, the “activity, negative = less lipid” value was 20.8%. As for `CCOc1ccc(CCNC(=O)c2ccc3[nH]ccc3c2)cc1OCC`, the “activity, negative = less lipid” value is 67.5%.

In the case of `CCOc1ccc(CCNC(C)=O)cc1OCC`, the “activity, negative = less lipid” value was 15.6%. For `CCOc1ccc(CCNC(=O)c2cc3c(s2)CCC3)cc1OCC`, the “activity, negative = less lipid” value is 58.4%. On the same count and under the same terms, to `CCOc1ccc(CCNC(=O)c2cc3sccc3n2Cc2ccc(-n3cncn3)cc2)cc1OCC` belongs 18.2%; to `CCOc1ccc(NC(=O)NC2(C(=O)N3CCCCC3)CCCCC2)cc1`, -9.09%. On to `CCOc1ccc(CCNC(=O)c2cc3sccc3n2C)cc1OCC`, for which the Potency is 25 µM (active). Take `O=C(Nc1ccccc1-c1cn2c(CN3CCNCC3)csc2n1)c1cnc2ccccc2n1`: the Potency is 11.2 µM (active). In the case of `CCOc1ccc(CCNC(=O)c2cc3sccc3n2Cc2cccnc2)cc1OCC`, the “activity, negative = less lipid” value is 23.4%. With `CCOc1ccc(CCNC(=O)c2cc3ccccc3n2C)cc1OCC`, the “activity, negative = less lipid” value was 9.09%. On to `CCOc1ccc(CCNC(=O)c2cc3sccc3n2Cc2ccc(OC(F)F)cc2)cc1OCC`, for which the “activity, negative = less lipid” value is -20.8%. In the case of `CCOC(=O)C1CCN(C(=O)CNC(=O)Nc2ccccc2Cl)CC1`, the “activity, negative = less lipid” value is 16.9%. Regarding `O=C(NC1CCCc2c1cnn2-c1ccc(F)cc1F)c1cnon1` (stereo not given), the “activity, negative = less lipid” value is -15.8%.

Consider `CCOC(=O)C1CCN(C(=O)C2(NC(=O)Nc3ccccc3Cl)CCCCC2)CC1`, for which the “activity, negative = less lipid” value is 28.6%. Take `O=C(NC1CCCCC1)NC1(C(=O)N2CCCC2)CCCCC1`: the “activity, negative = less lipid” value is -5.19%. `Cc1cc2c(cc1C1(c3ccc(C(=O)O)cc3)CC1)C(C)(C)CCC2(C)C`: the “activity, negative = less lipid” value was -10.4%. The same measure, in the same setting: to `CCOc1ccc(CCNC(=O)C2COc3ccccc3O2)cc1OCC` (stereo not given) belongs 6.49%; to `O=C(NC1CCCc2c1cnn2-c1ccc(F)cc1F)C1CC1` (stereo not given), -7.14%.

As for `Cc1csc(NC(=O)CSc2ncc(-c3ccccc3)n2Cc2ccco2)n1`, the “activity, negative = less lipid” value is 18.2%. Same read-out and setting: to `CCn1c(-c2ccc(C)cc2)cnc1SCC(=O)Nc1nc(C)cs1` belongs -3.9%; to `O=C(NC1CCCc2c1cnn2-c1ccc(F)cc1F)c1cnccn1` (stereo not given), 10.3%; to `CCOc1ccc(CCNC(=O)c2cc3sc(CC)cc3n2C)cc1OCC`, 20.8%. `COc1ccc(-n2ncc3c2CCCC3NC(=O)c2cnc(C)cn2)cc1` (stereo not given): the Potency was 12.5 µM (active).
